The list is not random: actives were taken first. Their share in the collection is about 1.2%.
RXFP1 antagonist: blocks the human relaxin receptor RXFP1; 0.59% of 350,000 active; Q9HBX9; activity change, negative = inhibition, % at 57.5 µM; HEK293-RXFP1, relaxin-stimulated cAMP HTRF, 30 min; stronger effect = lower value;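 active = activity change of -60% or lower, but not beyond a set lower limit; inconclusive = change between -60% and -40%, or beyond the set limit; inactive = change above -40%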; note: % is set by controls: 0 for no effect and ±100 for the full control effect
Target sequence (Q9HBX9 whole entry, looked up): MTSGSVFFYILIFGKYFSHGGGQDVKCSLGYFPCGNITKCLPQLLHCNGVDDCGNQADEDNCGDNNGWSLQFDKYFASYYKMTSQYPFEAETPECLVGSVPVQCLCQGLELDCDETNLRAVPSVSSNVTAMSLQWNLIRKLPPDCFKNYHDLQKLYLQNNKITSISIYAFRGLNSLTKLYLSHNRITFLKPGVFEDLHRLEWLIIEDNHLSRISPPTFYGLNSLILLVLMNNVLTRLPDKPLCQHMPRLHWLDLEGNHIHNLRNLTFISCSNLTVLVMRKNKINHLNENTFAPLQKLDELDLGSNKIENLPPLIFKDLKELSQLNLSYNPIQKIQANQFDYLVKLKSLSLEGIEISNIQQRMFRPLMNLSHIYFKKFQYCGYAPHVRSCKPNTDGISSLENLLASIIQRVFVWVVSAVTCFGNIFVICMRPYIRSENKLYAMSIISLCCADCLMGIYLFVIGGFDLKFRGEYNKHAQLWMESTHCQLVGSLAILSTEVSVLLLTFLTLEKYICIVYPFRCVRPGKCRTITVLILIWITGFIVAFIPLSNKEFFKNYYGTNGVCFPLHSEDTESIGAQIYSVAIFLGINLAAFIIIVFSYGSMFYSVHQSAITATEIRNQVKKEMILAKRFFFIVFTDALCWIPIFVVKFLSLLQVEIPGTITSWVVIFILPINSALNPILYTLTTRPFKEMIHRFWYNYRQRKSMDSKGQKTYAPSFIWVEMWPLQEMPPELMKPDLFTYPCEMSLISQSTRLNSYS
RXFP1 agonist: activates the human relaxin receptor RXFP1 | HEK293T-RXFP1 cAMP TR-FRET, 30 min; response scale: percent of porcine relaxin response, buffer zero | Potency, µM (top dose mostly 57.5 µM), for the others: at the top dose activation, usual class: activators | Q9HBX9 | 0.3% of 370,000 active | AID 2676; active = well fitted activation curve with a large enough effect; inconclusive = small, poorly fitted or top-dose-only effect; note: potency is the fitted concentration of half-maximal effect; % is set by controls: 0 for no effect and ±100 for the full control effect; nearly all actives have a fitted effect of over 60% in size
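HEK293 cells stably expressing RXFP1, treated 30 min at 37C with compounds plus PDE4 inhibitor Ro 20174; cAMP measured by HTRF TR-FRET. Normalized to buffer and 29 nM porcine relaxin; EC50 by Hill fit.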
gsp antag: antagonizes gsp, the McCune-Albright syndrome mutation; gsp-mutant cells, cAMP HTRF, 30 min; Potency, µM (highest dose often 76.9 µM), for the others: at the top dose activity change, negative = inhibition, hits mostly inhibitors; 0.4% of 340,000 active; calls by dose curve; cell line not stated here;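 note: intracellular cAMP measured with PDE inhibitor Ro 20-1724 present during compound exposure; potency is the fitted concentration of half-maximal effect; % is set by controls: 0 for no effect and ±100 for the full control effect; nearly all actives have a fitted effect of over 65% in size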
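Cells, 2000/well, grown 16–24 h in DMEM 10% FBS with 0.5 mg/ml G418, then compounds plus […] (300 uM addition stock), 30 min at 37C. cAMP read by HTRF (cAMP-d2 and anti-cAMP antibody-K in lysis buffer) after 30 min RT.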
gsp ag: activates gsp, the McCune-Albright syndrome mutation. Potency, µM (highest dose often 76.9 µM), inactives show top-dose activation (cAMP increase), actives largely listed as activators. 0.13% of 340,000 active. AID 624287. gsp mutant cells, cAMP HTRF, 30 min; active = well fitted activation curve with a large enough effect; inconclusive = small, poorly fitted or top-dose-only effect, or another doubt; inactive = no such curve, though single readings can be large or run the other way; cell line not stated here;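 note: phosphodiesterase inhibitor Ro 20-1724 added with compounds to block cAMP breakdown; potency is the fitted concentration of half-maximal effect; nearly all actives have a fitted effect of over 60% in size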
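Cells in DMEM/10% FBS with G418 were pretreated with compounds in DMSO plus […] (300 uM stock) for 30 min at 37C. cAMP was measured by HTRF (cAMP-d2 plus anti-cAMP antibody-K) after 30 min at room temperature.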
Akt phos inh: inhibitors of Akt phosphorylation. AID 651550. activity change, % for hits at 50 µM. Neuro2A IGF-stimulated pAkt S473 HTRF, 20 min; stronger effect = lower value. 0.32% of 360,000 active; in the data active = activity change below about -80%; inconclusive = mostly about -51% to -80%; note: % is set by controls: 0 for no effect and ±100 for the full control effect
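Single-point screen (50 µM final compound) in Neuro2A cells stimulated 20 min with 6 nM IGF at 37 deg C. After lysis, Ser473-phosphorylated Akt read by HTRF (ex 330 nm, em 615/665 nm) as the 665/615 ratio.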
* hit, by the source's call; i = inactive; ? = inconclusive; / = no result shown; [ ] = dose if it differs, or a comment.

SMILES	RXFP1 antagonist	RXFP1 agonist	gsp antag	gsp ag	Akt phos inh
O=C(NCC1CCCO1)c1c[nH]c2ccc(S(=O)(=O)Nc3cccc(C(F)(F)F)c3)cc2c1=O (configuration not stated)	-27	-1%	/	/	/
O=C1CCCC2=C1C(Cc1ccccc1)C1=C(CCCC1=O)O2	0	0%	-9%	-5%	-118%*
Cn1nnnc1SCCCNCc1cccc(OCc2ccccc2)c1	-4	-1%	/	/	/
COc1ccc(C(=O)CN2CCN(c3ncccn3)CC2)cc1	-1	3%	50µM*	37%	i
COc1ccc(CN(Cc2ccco2)C(=O)COc2ccccc2OC)cc1	-14	-3%	/	/	/
CN(C)S(=O)(=O)c1cccc(COC(=O)c2ccc(Cl)cc2O)c1	6	-2%	?	17%	i
Cc1cccc(N2CCN(C(=O)C3CCCN(S(=O)(=O)c4ccc(Br)s4)C3)CC2)c1C (configuration not stated)	-11	3%	/	/	/
CN(C)CCNC(=O)/C(=C/c1ccc(-c2ccc(Cl)cc2)o1)NC(=O)c1ccccc1	-31	-1%	4%	-36%	i
Cc1cc(F)ccc1NC(=O)CCS(=O)(=O)c1cc2c(cc1C)NC(=O)CO2	/	0%	/	/	/
COC(=O)[C@]1(C)CCC[C@@]2(C)C3CC[C@@]4(C)C[C@]3(CCC21)CC(=O)N4 (some centres not stated)	/	0%	4%	/	i
Nc1ccc(C(=O)N2CC3CC(CN(Cc4ccccc4)C3)C2)cc1	7	/	/	/	/
CCCCOc1c(C(=O)Nc2ccccc2)nnn1-c1ccccc1	-87*	1%	/	-31%[15.4 µM]	i
C(=C\c1ccccc1)/C=N/Nc1nc2ccccc2s1	-12	2%	-6%	-22%	i
Cc1nn(C)c(C)c1N1C(=O)c2cccc3c(Br)ccc(c23)C1=O	5	21%	2%	13µM*	i
O=C(c1ccc(CS(=O)Cc2ccccc2Cl)o1)N1CCN(c2cccc(Cl)c2)CC1 (configuration not stated)	-40	1%	32µM*	-1%	i
Cc1cc(C)c(C#N)c(SCc2ccc(C#N)cc2)n1	-5	2%	6%[15.4 µM]	1%	-92%*
COc1ccc(-c2noc(CSCC(=O)Nc3cc(OC)c(OC)c(OC)c3)n2)cc1OC	10	0%	/	/	/
Oc1ccc(CNc2cccc(F)c2F)c2cccnc12	/	1%	/	/	/
CCOc1ncccc1C(=O)OC(C)C(=O)NC(=O)NC1CCCCC1 (configuration not stated)	-14	-1%	7%	6.3µM*	i
Cn1c(=O)[nH]c(=O)c2c1nc(OC(=O)c1ccccc1)n2CC(O)COc1ccccc1 (configuration not stated)	-28	1%	0%	-30%	-126%*
CCOC(=O)c1ccc(NC(=O)c2ccc3c(c2)C(=O)N(Cc2cccnc2)C3=O)cc1	-13	4%	35µM*	?	i
O=C(CCS(=O)(=O)c1ccc(Br)cc1)Nc1ccc2c(c1)OCO2	10	0%	0%	6%	i
COc1ccc2[nH]c(CN3CCC(CO)(CCOc4ccccc4)CC3)c(C)c2c1	-71*	-2%	3%	-3%[15.4 µM]	i
CCn1c(CSc2nc3ccccc3s2)nnc1SCC(=O)NCC(=O)OC	-10	2%	-6%	6%	i
COCCNC(=O)CN(c1ccc(OC)c(OC)c1)S(=O)(=O)c1ccc(C)cc1	-1	2%	1%[15.4 µM]	2%	-129%*
SMILES	RXFP1 antagonist	RXFP1 agonist	gsp antag	gsp ag	Akt phos inh
O=C1Nc2ccc(Br)cc2/C1=C/C(=O)c1ccccc1	-82*	/	-4%	10%	i
CCN(CC)CCCN1C(=O)C(O)=C(C(=O)c2cc3cccc(OC)c3o2)C1c1ccncc1 (configuration not stated)	18	?	13%	?	-90%*
COc1ccc(-c2cn3cccnc3n2)cc1NC(=O)c1cc(C)cc(C)c1	0	6%	/	/	/
Oc1ccc(/C=N/NC(=S)NCc2ccco2)cc1	-6	0%	-2%	4%	-116%*
Cn1c(=O)c2[nH]c(CCCc3ccc([N+](=O)[O-])cc3)nc2n(C)c1=O	10	/	8%	16µM*	i
CCOC(=O)c1ccc(N2C(=O)c3[nH]nc(-c4ccccc4)c3C2c2cccs2)cc1 (configuration not stated)	-20	-2%	/	/	/
COc1ccc(Br)cc1CC1C(=O)Nc2ccccc21 (configuration not stated)	-69*	-1%	/	/	/
CC(C)CCC(O)(c1ccccc1)C(CN1CCOCC1)c1ccccc1 (configuration not stated)	-80*	-1%	-5%	-4%[15.4 µM]	i
CC(C)(C)c1ccc(-c2nc3cc(N)ccc3o2)cc1	-84*	8%	2%	17%	i
COc1ccc2c(c1)O[C@@H](c1cccc(C(F)(F)F)c1)[C@H](OC(=O)Nc1ccc(OC(F)F)cc1)C2=O	/	4%	11µM*	8%	i
COc1ccc2c(c1)CC(C(=O)Nc1cc(Cl)ccc1C)CO2 (configuration not stated)	-1	2%	/	/	/
O=C(O)C1CCN(c2nc(-c3ccccc3)c3cc(Br)ccc3n2)CC1	-16	?	?	46%[15.4 µM]	i
COc1ccc(CCNC(=O)Cn2cc(S(=O)(=O)Cc3ccccc3Cl)c3ccccc32)cc1OC	-24	2%	/	/	/
O=C(CCCCCNc1nc(=S)[nH]c2ccccc12)NCCC1=CCCCC1	-63*	6%	22%	2%[15.4 µM]	i
CCc1ccc(CN(Cc2ccco2)C(=O)c2ccc(C)cc2)cc1	-68*	-1%	/	/	/
COc1cccc(C2/C(=C(\O)c3ccc4c(c3)OCCO4)C(=O)C(=O)N2CCCN2CCOCC2)c1OC (configuration not stated)	17	28%	26%	8.9µM*	i
COCCOCC(OC)OC	-10	/	/	/	/
Cc1ccc(-n2nnnc2CNC(=O)c2ccccc2F)cc1C	-2	19%	/	/	/
CC(=O)Sc1nc(-c2ccccc2)[nH]c1S(=O)(=O)c1ccc(C)cc1	-22	1%	-15%	-7%[15.4 µM]	i
CCN1C(=O)C2(C(C(=O)c3cc4ccccc4o3)=C(O)C(=O)N2CCCN2CCOCC2)c2ccccc21 (configuration not stated)	48	16µM*	20%	106%[15.4 µM]	i
CC(C)=CCNc1ncnc2c1ncn2[C@@H]1O[C@H](CO)[C@@H](O)[C@H]1O	15	/	/	/	/
CCOC(=O)c1sc2nc(NC(=O)C(C)(C)C)sc2c1C	/	2%	32µM*	0%	i
O=Cc1ccc(N2CCCCCC2)cc1	-6	0%	-1%	14%	-128%*
O=C(COC(=O)/C=C/c1ccc(Cl)cc1)NC(=O)NCc1ccccc1	-61*	1%	7%	-4%[15.4 µM]	i
COc1cc(C(=O)Nc2nc(-c3ccc(Cl)cc3)c(C)s2)ccc1OCC(=O)Nc1ccc(F)cc1	-9	20µM*	17%	?	i
Cc1nc2cccnc2n1-c1cccc(C(=O)N2CCN(c3cccc(Cl)c3)CC2)c1	-64*	19%	/	/	/
Cn1nccc1C(=O)NCc1ccc2c(c1)CCN2C(=O)c1ccc(F)cc1	-73*	3%	/	/	/
Cc1ccc(NC(=O)CSc2nnc(Cc3cccn3C)n2-c2ccc(F)cc2)c(C)c1	-18	1%	50µM*	13%	i
CCCCCS(=O)(=O)c1oc(-c2cccs2)nc1S(=O)(=O)c1ccc(C)cc1	5	0%	/	/	/

Compound activity: PubChem, National Center for Advancing Translational Sciences (NCATS)
